Screening data from PubChem.
Mtb BioA inh: M. tuberculosis BioA enzyme inhibitors, primary screen, biochemical, plate reader, single point, HTS | inhibition, % at 9.99 µM | purified M. tuberculosis BioA enzyme | actives 0.096% (n = 360,000); in the data active = inhibition above about 40%
FadD28 binding: inhibitors of FadD28 bisubstrate probe binding, primary screen, biochemical, fluorescence polarization, single point; actives 0.22% (n = 360,000); inhibition, % at 12.5 µM; AID 588549, 2011; Mycobacterium tuberculosis FadD28 fatty-acid-AMP ligase; in the data active = inhibition above about 8.5%, passing the limit was not always enough
Rv3671c protease: Rv3671c serine protease inhibitors, primary screen, biochemical, fluorescence polarization, M. tuberculosis H37Rv; inhibition, % at 5.96 µM; AID 2606, 2010; P9WHR9; actives 0.048% (n = 320,000); in the data active = inhibition above about 38%;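 note: extracellular domain of Rv3671c used as enzyme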
FBA Mtb inh: Mtb FBA enzyme inhibitors, primary screen, biochemical, fluorescence, strain H37Rv; purified M. tuberculosis FBA, fluorescence read-out; inhibition, % at 1 µM; actives 2.3% (n = 360,000)
Target sequence (P9WQA3 whole entry, looked up): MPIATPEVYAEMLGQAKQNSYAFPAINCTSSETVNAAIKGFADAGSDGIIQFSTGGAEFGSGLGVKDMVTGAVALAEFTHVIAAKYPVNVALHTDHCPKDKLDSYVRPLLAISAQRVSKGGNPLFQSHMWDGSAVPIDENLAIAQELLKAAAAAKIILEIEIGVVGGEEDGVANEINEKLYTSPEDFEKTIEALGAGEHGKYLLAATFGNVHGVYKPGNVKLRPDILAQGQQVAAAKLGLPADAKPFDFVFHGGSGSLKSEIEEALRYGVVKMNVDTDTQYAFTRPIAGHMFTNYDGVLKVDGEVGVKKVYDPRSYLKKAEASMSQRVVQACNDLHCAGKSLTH
GDH-TPI counter-1: GDH-TPI coupling enzyme inhibitors, primary screen, artefact control for M. tuberculosis FBA inhibitor project, biochemical, absorbance, full deck. inhibition, % at 4.8 µM. AID 588335, 2011. GDH-TPI coupled enzyme counterscreen, NADH absorbance. actives 1.2% (n = 360,000); in the data active = inhibition above about 30%
Mtb FBA confirm: M. tuberculosis aldolase blockers, biochemical, fluorescence, strain H37Rv, confirmation; shares compounds with FBA Mtb inh; inhibition, % at 1 µM; actives 78% (n = 5,600); purified M. tuberculosis FBA, fluorescence read-out
GDH-TPI counter-2: GDH-TPI coupling enzyme inhibitors, artefact control for M. tuberculosis FBA inhibitor project, biochemical, fluorescence, high throughput; GDH-TPI coupled enzyme counterscreen; actives 81% (n = 5,600); AID 652141, 2013; shares compounds with FBA Mtb inh; inhibition, % at 1 µM; in the data active = inhibition above about 10%
Each line names hits and unclear results; the compound was inactive in the other large screens (follow-up assays come after a bar, where shown); ! = a repeat was not active. An excerpt weighted towards active compounds, which were near 3% of everything screened. Cut-off read from the data, not from the text of the source, unless noted: active = inhibition above about 27%; inactive = the rest.

CCOCCCNC(=O)c1cc2c(s1)-c1ccccc1SC2	none
CC(C)C(=O)Nc1ccc2c(c1)C(=O)NC2=O	FBA Mtb inh 46.1 (no result: Mtb BioA inh) | Mtb FBA confirm inactive | GDH-TPI counter-2 13.1
COc1ccc2c(c1)cc(C(=O)N[C@H](C(=O)N1CCC[C@H]1C(=O)O)C(C)C)n2C	FBA Mtb inh 106 | Mtb FBA confirm 159 | GDH-TPI counter-2 113
CN1C(=O)c2cc(NC(=O)c3cccs3)ccc2OC[C@@H]2O[C@@H](CC(=O)NCC(F)(F)F)CC[C@H]21	none (no result: FadD28 binding, Rv3671c protease, FBA Mtb inh, GDH-TPI counter-1)
C[C@H]1CN([C@@H](C)CO)C(=O)c2cc(NC(=O)CCN3CCOCC3)ccc2O[C@H]1CN(C)C(=O)Nc1ccccc1	none (no result: FadD28 binding, Rv3671c protease, FBA Mtb inh, GDH-TPI counter-1)
CN1/C(=C\C=N\NC(=O)c2cccnc2)C(C)(C)c2ccccc21	none (no result: Mtb BioA inh)
CC(=O)COc1ccc2c(-c3cccc([N+](=O)[O-])c3)cc(=O)oc2c1	FBA Mtb inh 36.0 | Mtb FBA confirm 107.7 | GDH-TPI counter-2 73.6
COc1ccccc1-c1cc(C(=O)O)c2c(=O)n(C)c(=O)n(Cc3ccccc3)c2n1	FBA Mtb inh 38.2 | Mtb FBA confirm inactive | GDH-TPI counter-2 inactive
O=C(C[C@@H]1CC[C@@H]2[C@H](COC[C@H](O)CN2S(=O)(=O)c2ccccc2)O1)Nc1ccc(-c2ccccc2)cc1	none (no result: FadD28 binding, Rv3671c protease, FBA Mtb inh, GDH-TPI counter-1)
N#C/C(=C\c1c(Oc2ccccc2F)nc2ccccn2c1=O)C(=O)NC1CCS(=O)(=O)C1 (stereo unspecified)	FBA Mtb inh 27.8 (no result: Mtb BioA inh) | Mtb FBA confirm 105.5 | GDH-TPI counter-2 84.3
CC(C)C#Cc1cnc2c(c1)C(=O)N([C@@H](C)CO)C[C@H](C)[C@@H](CN(C)Cc1cccc(F)c1)O2	none (no result: FadD28 binding, Rv3671c protease, FBA Mtb inh, GDH-TPI counter-1)
N#Cc1cnn2c(-c3ccccc3)ccnc12	FBA Mtb inh 66.0 | Mtb FBA confirm active | GDH-TPI counter-2 active
COCC(=O)Nc1ccc2c(c1)C(=O)N(C)C[C@@H](OC)[C@H](C)CN(Cc1cc(F)ccc1F)[C@@H](C)CO2	none (no result: FadD28 binding, Rv3671c protease, FBA Mtb inh, GDH-TPI counter-1)
CC(C)(C)c1ccc(-c2nc(C#N)c(NCCCn3ccnc3)o2)cc1	FBA Mtb inh 40 | Mtb FBA confirm 108 | GDH-TPI counter-2 103
COc1ccc(C(=O)/C=C/Nc2ccc([N+](=O)[O-])cc2C)cc1OC	FBA Mtb inh 88 | Mtb FBA confirm 83 | GDH-TPI counter-2 75
COc1ccc(Cn2nnnc2C(c2cc3cc(C)ccc3[nH]c2=O)N2CCN(C)CC2)cc1 (stereo unspecified)	none (no result: Mtb BioA inh)
CC(=O)Nc1cc(-c2cccc(C(=O)NCCN(C)C)c2)cn2c(-c3ccc(S(C)(=O)=O)cc3)cnc12	FBA Mtb inh 61 (no result: Rv3671c protease) | Mtb FBA confirm active | GDH-TPI counter-2 active
CNC[C@@H]1OCCCC[C@@H](C)Oc2ccc(NS(=O)(=O)c3ccc(OC)cc3)cc2C(=O)N([C@H](C)CO)C[C@H]1C	none (no result: FadD28 binding, Rv3671c protease, FBA Mtb inh, GDH-TPI counter-1)
CCC(C)NC(=S)Nc1ccc2nc(N3CCOCC3)cc(C)c2c1 (stereo unspecified)	FBA Mtb inh 29 | Mtb FBA confirm inactive | GDH-TPI counter-2 inactive
Cc1nc2ccc(S(=O)(=O)Nc3cccc(-c4nc5cccnc5s4)c3)cc2s1	none
CCCc1cc(=O)oc2cc(C)cc(OCC(=O)NCC(O)c3ccccc3)c12 (stereo unspecified)	FBA Mtb inh 61.2 | Mtb FBA confirm 161.4 | GDH-TPI counter-2 151.3
Cc1ccc(S(=O)(=O)N(CC(=O)NCc2ccccn2)c2ccc(Cl)cc2)cc1	none
O=C1c2cccc3cccc(c23)C(=O)N1Cc1ccccn1	FBA Mtb inh 32 (no result: Rv3671c protease) | Mtb FBA confirm 61 | GDH-TPI counter-2 37
CCCCc1cc(=O)oc2cc(C)cc(OCC(=O)NCC3CCC(C(=O)O)CC3)c12 (stereo unspecified)	FBA Mtb inh 67 | Mtb FBA confirm inactive | GDH-TPI counter-2 inactive
CN1C(=O)c2ccccc2N(C)C1c1ccccc1Cl (stereo unspecified)	FBA Mtb inh 64 (no result: Mtb BioA inh) | Mtb FBA confirm 57 | GDH-TPI counter-2 38
Cc1cccn2c(=O)c3cc(C(=O)NC4CCCC4)sc3nc12	FBA Mtb inh 91 | Mtb FBA confirm 66 | GDH-TPI counter-2 51
C[C@H]1CN([C@@H](C)CO)C(=O)c2cc(/C=C/c3ccccc3)cnc2O[C@@H]1CN(C)S(=O)(=O)c1cccs1	none (no result: FadD28 binding, Rv3671c protease, FBA Mtb inh, GDH-TPI counter-1)
O=C(C[C@@H]1CC[C@H]2[C@@H](COC[C@@H](O)CN2C(=O)Nc2cc(Cl)cc(Cl)c2)O1)NCC1CCCCC1	none (no result: FadD28 binding, Rv3671c protease, FBA Mtb inh, GDH-TPI counter-1)
Cc1cccc(C(=O)Nc2cccc(C(=O)N/N=C/c3ccccn3)c2)c1	FBA Mtb inh 48.1 | Mtb FBA confirm inactive | GDH-TPI counter-2 inactive
COC(=O)C1=CN(Cc2ccc(OC)cc2)C=C(C(=O)OC)C1c1ccsc1	FBA Mtb inh 97.9 (no result: Mtb BioA inh) | Mtb FBA confirm 130.9 | GDH-TPI counter-2 86.5
O=C1NC(c2ccccc2O)Nc2ccccc21 (stereo unspecified)	FBA Mtb inh 32.7 | Mtb FBA confirm inactive | GDH-TPI counter-2 11.4
C[C@H]1CN([C@@H](C)CO)C(=O)Cc2cc(NS(=O)(=O)c3cn(C)cn3)ccc2O[C@@H]1CN(C)C	none (no result: FadD28 binding, Rv3671c protease, FBA Mtb inh, GDH-TPI counter-1)
C[C@@H]1CN([C@H](C)CO)C(=O)c2cc(NC(=O)Cc3cn(C)c4ccccc34)ccc2O[C@@H]1CN(C)C(=O)Nc1ccc(F)cc1	none (no result: FadD28 binding, Rv3671c protease, FBA Mtb inh, GDH-TPI counter-1)
CCCOC(=O)c1cc(-c2ccc(C=O)o2)ccc1Cl	FBA Mtb inh 97.3 | Mtb FBA confirm inactive | GDH-TPI counter-2 inactive
COC(=O)C(C)Oc1ccc(-c2nccc(-c3ccccn3)n2)cc1 (stereo unspecified)	FBA Mtb inh 109.8 | Mtb FBA confirm 68.5 | GDH-TPI counter-2 60.5
Cc1ccc(-c2cc(C(=O)O)c3cc(Br)ccc3n2)s1	FBA Mtb inh 32, GDH-TPI counter-1 41! (no result: Rv3671c protease) | Mtb FBA confirm 197! | GDH-TPI counter-2 194!
Cc1cc(OC(C)C(=O)NCC(O)c2ccccc2)c2c(C)cc(=O)oc2c1 (stereo unspecified)	FBA Mtb inh 71.2 | Mtb FBA confirm 110.8 | GDH-TPI counter-2 98.3
Cc1nn(C)cc1NC(=O)C[C@H]1CC[C@@H]2[C@@H](COc3ccc(NC(=O)C(C)C)cc3C(=O)N2C)O1	none (no result: FadD28 binding, Rv3671c protease, FBA Mtb inh, GDH-TPI counter-1)
O=C1NC(c2ccc(O)cc2)Nc2ccccc21 (stereo unspecified)	FBA Mtb inh 36.5 | Mtb FBA confirm 39.3 | GDH-TPI counter-2 33.9
COc1ccc(S(=O)(=O)N(C)C[C@H]2Oc3ccc(NS(=O)(=O)c4cn(C)cn4)cc3CC(=O)N([C@@H](C)CO)C[C@H]2C)cc1	none (no result: FadD28 binding, Rv3671c protease, FBA Mtb inh, GDH-TPI counter-1)
CCOC(=O)CC1(CC(=O)OCC)NC(=O)c2c(C)sc(C(=O)OCC)c2N1	FBA Mtb inh 30.6 | Mtb FBA confirm inactive | GDH-TPI counter-2 inactive
CC(O)Cn1nc([N+](=O)[O-])nc1N (stereo unspecified)	FBA Mtb inh 31 | Mtb FBA confirm 180 | GDH-TPI counter-2 153
CCOC(=O)c1nc2sc3c(c2c(=O)[nH]1)CCC(C)C3 (stereo unspecified)	FBA Mtb inh 101 (no result: Mtb BioA inh) | Mtb FBA confirm 74 | GDH-TPI counter-2 57
COc1cc(OC)cc(-c2c(C#Cc3ccsc3)c3cc(-c4ccc(C(N)=O)cc4)ccc3n2C)c1	FBA Mtb inh 32.1 | Mtb FBA confirm 35.7 | GDH-TPI counter-2 16.3
CCC(=O)Nc1ccc2c(c1)C(=O)N(C)C[C@H](OC)[C@@H](C)CN(C(=O)C1CC1)[C@@H](C)CO2	none (no result: FadD28 binding, Rv3671c protease, FBA Mtb inh, GDH-TPI counter-1)
